Here are results for 39 compounds from PubChem BioAssay (NCI).

Assay [1] can be described thus: NCI Yeast Anticancer Drug Screen. Data for the rad50 strain (AID 155).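 Also: 0% = growth of vehicle-only cultures of the same strain.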 Conditions: S. cerevisiae rad50 strain growth inhibition; at 50.0 µM; hits give high values. Summed up: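 Vehicle-treated cultures provide the reference for the growth inhibition reported for compound-exposed, repair-deficient yeast.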
Assay [2] in a line: NCI Yeast Anticancer Drug Screen. Data for the sgs1 mgt1 strain (AID 161).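 Also: 0% = growth of cultures given vehicle only.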 Conditions: S. cerevisiae sgs1 mgt1 strain, at 50.0 µM, hits give high values. Summed up: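 Growth of a repair-deficient yeast mutant was monitored after compound treatment and expressed as inhibition relative to vehicle-treated cultures.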
A short description of assay [3]: NCI Yeast Anticancer Drug Screen. Data for the cln2 rad14 strain (AID 165).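 Also: 0% = growth equal to vehicle treated cultures.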 Conditions: S. cerevisiae cln2 rad14 strain, at 50.0 µM, hits give high values. Summed up: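 Yeast carrying cln2 and rad14 alterations (cell cycle control and DNA damage repair) were exposed to compounds. Growth inhibition was measured against vehicle-treated controls.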
The nature of assay [4]: NCI Yeast Anticancer Drug Screen. Data for the bub3 strain (AID 167). Conditions: S. cerevisiae bub3 mutant strain, at 50.0 µM, hits give high values. Summed up:
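Mutant yeast screening strain plus compound; vehicle-treated cultures serve as the 0% inhibition reference.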

Assay [5] can be described thus: NCI Yeast Anticancer Drug Screen. Data for the mlh1 rad18 strain (AID 175). Conditions: S. cerevisiae mlh1 rad18 strain growth inhibition; at 50.0 µM; hits give high values. Summed up: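 Growth inhibition of the yeast strain was measured after compound exposure and expressed relative to vehicle-treated controls. The strain carries defined defects in DNA damage repair.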

Each structure is given as a SMILES string. This is part of a sample that, as a whole, favours compounds with a hit. Of some 79,000 tested, about 15% had one in any assay. Values without a mark were called inactive. Activity calls are given as the source filed them. Rule as the data show it: active = growth inhibition above about 70%; inactive = the rest.

`NC(Cc1ccccc1)C(=O)Nc1ccccc1` (stereo not given): the growth inhibition in assay [1] was 18.3%; in assay [2], -7.3%; in assay [3], 13.3%; in assay [4], -22.1%; in assay [5], 10.5%.
With `O=C(CCl)Oc1cccc([N+](=O)[O-])c1`, the growth inhibition in assay [1] is 0.6%; in assay [2] it was -7.05%; in assay [3], -8.45%; in assay [4], -17.5%; in assay [5] it was -20.4%.
The corresponding values for `CCN(CC)CCCC(C)Nc1c2ccc(Cl)cc2nc2c(Cl)cc(Cl)cc12` (stereo not given) are -8.55%, 2.5%, 23.6%, 28.3% and -8.85%.
For `Cc1ccc(Cl)cc1NC(=O)/C=C/c1ccccc1`, in that order: 3.05%, 6.4%, -7.35%, 10.5% and 18.6%.
For `CN(C)C(=O)Nc1cccc(OS(=O)(=O)N(C)C)c1`, in that order: 5.4%, 23.2%, -18.6%, 22.9% and 12.6%.
Consider `O=CNc1ccccc1Cc1ccccc1`, for which the growth inhibition is 13.2% in assay [1]; 4.5% in assay [2]; 7.85% in assay [3]; 4.25% in assay [4]; 1.65% in assay [5].
The corresponding values for `CC(=O)NC(C=O)C(O)C(O)C(O)C(=O)O` (stereo not given) are 21.7%, 2.3%, 23.1%, 8% and 10.5%.
The corresponding values for `C=CCCCCCCCCCO` are -9.2%, -1.9%, 10.8%, -18.4% and -1.8%.
The corresponding values for `Cc1cc(C(=O)O)cc(C)c1N(C)Cc1cnc2nc(N)nc(N)c2n1` are 5.6%, 0.25%, 20.7%, 17.4% and -5%.
`BrCCCOc1ccccc1`: the growth inhibition in assay [1] is -23.7%; in assay [2], -5.65%; in assay [3], -2.9%; in assay [4] it was -2.4%; in assay [5], 0.7%.
For `CN(C)Cn1c2ccccc2c2ccccc21`, in that order: -2.05%, 3.9%, 0.1%, -0.8% and -12.4%.
For `CCOC(=O)C(=[N+]=[N-])C(O)C1OC(c2ccccc2)OCC1O` (stereo not given), in that order: 12.8%, 18.9%, 22.1%, 9.15% and 24.7%.
For `CC/C(C)=N\NC(N)=O`, in that order: 6.85%, -29.7%, -16.1%, 0.1% and 6.9%.
With `Nc1cc2c(cc1I)-c1ccccc1C2O` (stereo not given), the growth inhibition was 1.65% in assay [1]; -12.8% in assay [2]; -2.9% in assay [3]; 11.2% in assay [4]; -8.75% in assay [5].
For `CCCCCCCCCCCCCCCCCCNc1ccccc1`, in that order: -6.15%, 12.2%, -29.8%, 1.15% and 16.2%.
The corresponding values for `COc1ccc(CC2OC(C)CC(C)(C)O2)cc1` (stereo not given) are 38.2%, 4.75%, -55.8%, -4.5% and 37.2%.
As to `CC(=O)c1ccc(O)c(C=O)c1O`, the growth inhibition in assay [1] is 11.7%; in assay [2], 27.1%; in assay [3] it was 2.65%; in assay [4] it was -2.9%; in assay [5], 31.9%.
For `CCCCCCCCCCCCCCCCCCCCC1CC(=O)OC1=O` (stereo not given), in that order: 41.6%, 36.4%, 9.45%, 2.7% and 29.2%.
For `O=C(CC(=O)N1N=C(n2ccc3ccccc32)CC1c1ccccc1)Nc1cccc(Cl)c1` (stereo not given), in that order: -35.5%, -11.8%, 12.1%, -3.5% and -5.85%.
The corresponding values for `Cc1c(CCNC(=O)C(F)(F)F)ccc2c1[nH]c1ccccc12` are -3.3%, 11.8%, -41.4%, -2.4% and -5.95%.
For the compound `CCOC(=O)C(Cc1cn(S(=O)(=O)c2ccc(C)cc2)cn1)P(=O)(OCC)OCC` (stereo not given), the growth inhibition in assay [1] was -34.5%; in assay [2], -13.4%; in assay [3] it was 14.2%; in assay [4] it was -16.7%; in assay [5], -14.3%.
The corresponding values for `CC1CCN(C(c2ccccc2)c2ccc3ccccc3c2O)CC1` (stereo not given) are 51.8%, 55.4%, -6.8%, 33.6% and 75% (active).
The corresponding values for `COc1cc(/C=C(\C#N)C(=O)c2ccccc2)ccc1O` are -13.8%, -11.9%, 5.4%, -27.5% and 3.05%.
`S=c1[nH]c2ccccc2n2cccc12`: the growth inhibition in assay [1] is 14.9%; in assay [2], 27.4%; in assay [3] it was 12.8%; in assay [4], -12.3%; in assay [5] it was 19.2%.
Take `O=[N+]([O-])C(/C=C(\Cl)[N+](=O)[O-])=C1Nc2ccccc2N1`: the growth inhibition in assay [1] was 29.9%; in assay [2], 57.2%; in assay [3] it was 19.4%; in assay [4], 21.1%; in assay [5] it was 50.5%.
The corresponding values for `O=Cc1ccc2ccocc1-2` are 9.15%, -27.6%, -11.8%, -20.7% and -41.2%.
The corresponding values for `Nc1c(N=Nc2ccc(S(=O)(=O)Nc3cnccn3)cc2)cc(S(=O)(=O)O)c2ccccc12` are 10.6%, 8.3%, 5.9%, 9.8% and 26.6%.
The corresponding values for `CN(C)c1ccc(C=C2C(=O)CC(C)(C)CC2=O)cc1` are 12.5%, 23.1%, 16.1%, 5.85% and -8.4%.
Take `OCCCCC(c1ccc(O)cc1)c1ccc(O)cc1`: the growth inhibition was 17% in assay [1]; 8.8% in assay [2]; 25.1% in assay [3]; -18.9% in assay [4]; -14.7% in assay [5].
The corresponding values for `CC(C)C(N=Cc1ccccc1O)C(=O)O` (stereo not given) are -8.35%, -10.2%, -5.75%, -47.9% and -4.3%.
For `FC(F)(c1nnnn1Cc1ccccc1)C(F)(F)C(F)(F)C(F)(F)C(F)(F)C(F)(F)C(F)(F)C(F)(F)c1nnnn1Cc1ccccc1`, in that order: 10.2%, -11.7%, -2.65%, 7.95% and 19.3%.
`N#CCCN(C1=NN(C(=O)CC(=O)Nc2ccccc2)C(c2ccccc2)C1)c1ccccc1Cl` (stereo not given): the growth inhibition is -5.05% in assay [1]; -36% in assay [2]; 27.9% in assay [3]; -1.15% in assay [4]; -9.2% in assay [5].
As to `C/C(=N\NC(=O)c1cccnc1)c1cccc(/C(C)=N/NC(=O)c2cccnc2)n1.CC(=O)[O-].CC(=O)[O-].[Zn+2]`, the growth inhibition in assay [1] was -5.45%; in assay [2], -2.6%; in assay [3], -15.2%; in assay [4] it was -6.1%; in assay [5], -4%.
For `Cc1cc(C)c(N)c(C)n1`, in that order: -14.8%, -22.1%, -1.25%, 1.1% and 11.9%.
For `CC(=O)Nc1ccccc1C`, in that order: 11.9%, -0.55%, -5.65%, 5.2% and 3.05%.
For `CC(=O)c1c(O)ccc2c(C)cc(=O)oc12`, in that order: 37.5%, 7.4%, 3.1%, 26.9% and 15.8%.
For the compound `CCCCNS(=O)(=O)c1ccccc1`, the growth inhibition is 7.95% in assay [1]; -59.6% in assay [2]; 9.65% in assay [3]; 1.6% in assay [4]; 20.4% in assay [5].
For the compound `CCOC(=O)CCC(=O)c1ccc2cc(OC)ccc2c1`, the growth inhibition in assay [1] was 5.55%; in assay [2], 11.8%; in assay [3], -36%; in assay [4], 34.9%; in assay [5], 27.1%.
For `O=C(Nc1ncccn1)c1ccc(Cl)cc1Cl`, in that order: -11.9%, 30.6%, -21.5%, 10.6% and 32.3%.
